Results as given in PubChem BioAssay (NCI).
About 83,000 compounds went through this panel and 20% of them were active in at least one assay; those are over-represented in the sample as a whole.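 Percent growth is the endpoint: 0 to 100 indicates growth inhibition (40 means 60% inhibition), 0 means no net growth, and negative values indicate cell death.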 Calls of active or inactive are those of the source. How the source made its calls: active means growth percent below 10; inactive means the rest.

How the values were obtained:
Assay in all cases: NCI-60 one-dose screen, 48 h (100 = growth as untreated, 0 = no growth, -100 = all killed)
Conditions in all cases: 10 µM unless noted
[1] = tested on: SR leukemia
[2] = tested on: RPMI-8226 leukemia
[3] = tested on: OVCAR-8 ovarian
[4] = tested on: OVCAR-5 ovarian
[5] = tested on: OVCAR-4 ovarian
[6] = tested on: SK-OV-3 ovarian
[7] = tested on: IGROV1 ovarian
[8] = tested on: OVCAR-3 ovarian
[9] = tested on: HS 578T breast
[10] = tested on: NCI/ADR-RES ovarian

Measured: growth

CCCCCC(=O)Oc1ccc(/C(=C(\C)c2ccc(OC)cc2)c2ccc(OCCN3CCCCC3)cc2)cc1
inactive: [3] 74.3% | [4] 82.2% | [5] 54.5% | [6] 68.2% | [7] 79% | [8] 74.9% | [9] 64.9% | [10] 71.2%
active: [1] -2% | [2] 9.96%

COc1ccc(/C=C/C(=O)c2cc(O)ccc2O)cc1
inactive: [1] 71.9% | [2] 45.8% | [3] 88.6% | [4] 108% | [5] 136% | [6] 115% | [7] 83.4% | [8] 83.4% | [9] 106% | [10] 91.8%

COc1cccc(/C=C2\SC(=Nc3ccc(NC(C)=O)cc3)NC2=O)c1OC
inactive: [1] 94.8% | [2] 96.7% | [3] 93% | [4] 91.7% | [5] 100% | [6] 91.3% | [7] 103% | [8] 111% | [9] 70.5% | [10] 102%

O=c1cc(/C(=C2/C=CC=N2)c2ccc[nH]2)c2cc(Cl)ccc2o1
inactive: [1] 23.7% | [2] 51% | [4] 93.1% | [5] 77% | [6] 34.8% | [7] 31.5% | [9] 22.2%
active: [3] -4.06% | [8] -20.3% | [10] 5.06%

CCn1c(O)c(/C=N/NC(=O)C(C)c2ccc(CC(C)C)cc2)sc1=S (stereo not given)
inactive: [1] 26.3% | [3] 22.6% | [4] 52% | [5] 56.7% | [6] 45.3% | [7] 24.1% | [9] 17.8%
active: [2] 1.77% | [8] 1.8% | [10] 5.41%

CCCCCCN(CCCCCC)CCC(O)c1ccc2ccccc2c1 (stereo not given)
inactive: [3] 73.4% | [4] 69.5% | [5] 45.7% | [6] 83.5% | [7] 59.6% | [8] 69.7% | [9] 69.1% | [10] 58%
active: [1] 0.428% | [2] 7.65%

C#CC(F)(F)[C@]1(O)CC[C@H]2[C@@H]3CCC4=CC(=O)CCC4=C3[C@@H](c3ccc(C(C)=O)cc3)C[C@@]21C
inactive: [3] 90% | [4] 84.4% | [5] 76.2% | [6] 52.8% | [9] 76.5% | [10] 82.7%
active: [1] 7.36% | [2] 2% | [7] -34.3% | [8] 9.4%

OCC(O)c1nc2ccc3[nH]ncc3c2c2c1CCCC2 (stereo not given)
inactive: [2] 10.2% | [3] 10.8% | [4] 10.2% | [5] 50.4% | [6] 40.9% | [7] 10.4% | [8] 16.1%
active: [1] -4.58% | [9] -10.5% | [10] 9.22%

O=C1c2cc3c(cc2-c2c1c1ccc(F)cc1c(=O)n2C[C@H](O)[C@@H](O)[C@H](O)CO)OCO3
inactive: [5] 15.4% | [7] 17.7%
active: [1] 0.151% | [2] -0.286% | [3] 0.0181% | [4] -29.8% | [6] -20.8% | [8] -20.3% | [9] 0.229% | [10] 4.78%

CCCCN1CCCn2c1nc1c2c(=O)n(CCC)c(=O)n1CCC
inactive: [1] 67.1% | [2] 110% | [3] 102% | [4] 105% | [5] 101% | [6] 101% | [7] 110% | [8] 94.8% | [9] 96.4% | [10] 99.8%

CC(=O)Oc1ccc(Cl)cc1CN(C(C)=O)C1CCCCC1
inactive: [1] 92.9% | [2] 84% | [3] 97.1% | [4] 103% | [5] 119% | [6] 99.7% | [7] 98.2% | [8] 114% | [9] 104% | [10] 110%

O=C1c2cc3c(cc2-c2c1c1ccc(F)cc1c(=O)n2CCCNCCO)OCO3
active: [1] -25.7% | [2] -12.5% | [3] -33% | [4] -59.4% | [5] -76.9% | [6] -33.7% | [7] -5.09% | [8] -28.1% | [9] 3.15% | [10] -13.8%

Cc1cc(N2CCSCC2)nc(NC2CCCC(Nc3ccnc4cc(Cl)ccc34)C2)n1 (stereo not given)
active: [1] -54% | [2] -52.6% | [3] -20.9% | [7] -16.1% | [8] -38.4% | [9] -34.2% | [10] 1.15%
inactive: [4] 29.7% | [5] 16.8% | [6] 34.8%

COc1ccc(-c2cc(=O)c3c(OC)c4ccoc4cc3o2)cc1
inactive: [1] 82.4% | [2] 102% | [3] 99.2% | [4] 93.6% | [5] 109% | [6] 112% | [7] 113% | [8] 106% | [9] 120% | [10] 96.2%

O=C(COc1ccc(/C=C2\COc3ccccc3C2=O)cc1)Nc1nccs1
inactive: [3] 85% | [4] 93% | [5] 92.9% | [6] 127% | [8] 95.8% | [10] 86.1%
active: [1] -2.82% | [2] -0.182% | [7] 3.63% | [9] -38.3%

O=C(COc1cccc(/C=C2\CSc3ccccc3C2=O)c1)Nc1nccs1
active: [1] -47% | [2] -31.2% | [7] -52.2% | [9] -8.26%
inactive: [3] 31% | [4] 83.8% | [5] 78.3% | [6] 116% | [8] 24.4% | [10] 54.8%

O=C(Nc1cccc2[nH]c(C(F)(F)F)nc12)c1ccc(-n2cnnn2)cc1
inactive: [1] 79.5% | [2] 48.7% | [3] 89.4% | [4] 123% | [5] 90.5% | [6] 104% | [7] 95.5% | [8] 76.2% | [9] 108% | [10] 107%

O=C(CN(C(=O)Cn1c(=O)n2nnnc2c2ccccc21)c1ccccc1C(F)(F)F)Nc1ccc(C(F)(F)F)cc1
inactive: [1] 111% | [2] 103% | [3] 100% | [4] 106% | [5] 97.1% | [6] 103% | [7] 88.1% | [8] 110% | [9] 103% | [10] 106%

O=C(Nc1ccc(Cl)cc1)c1cc2cc(F)ccc2cc1O
inactive: [4] 29.9% | [5] 26.4% | [7] 42.5% | [8] 23% | [9] 18.6%
active: [1] 4.79% | [2] -8.91% | [3] 8.21% | [6] -18.7% | [10] 4.6%

O=CNc1ccc2c(c1)Cc1cccc(NC=O)c1-2
inactive: [1] 108% | [2] 103% | [3] 99.5% | [4] 89.6% | [5] 112% | [6] 104% | [7] 103% | [8] 90.2% | [9] 97.1% | [10] 99.7%

CCOC(=O)c1c(C(=O)OCC)c2cc(-c3ccn4c(C(=O)c5ccccc5)c(C(=O)OCC)c(C(=O)OCC)c4c3)ccn2c1C(=O)c1ccccc1
inactive: [1] 90.4% | [2] 50.6% | [3] 71.8% | [4] 130% | [5] 89.2% | [6] 109% | [7] 82.3% | [8] 95% | [9] 80.7% | [10] 89.5%

C#Cc1cccc(NC(=O)c2ccccc2NC(=O)C=C)c1
inactive: [1] 101% [8.25 µM] | [2] 66.9% [8.25 µM] | [3] 91.4% [8.25 µM] | [4] 113% [8.25 µM] | [5] 100% [8.25 µM] | [6] 99.2% [8.25 µM] | [7] 101% [8.25 µM] | [8] 104% [8.25 µM] | [9] 89.9% [8.25 µM] | [10] 103% [8.25 µM]

CC[C@]1(O)C[C@@H]2CN(CCc3c([nH]c4ccccc34)[C@@](C(=O)OC)(c3cc4c(cc3OC)N(C)[C@H]3[C@@](O)(C(N)=O)[C@H](O)[C@]5(CC)[C@@H]6C[C@@H]6CN6CC[C@]43[C@@H]65)C2)C1
active: [8] 6.81% | [10] 9.52%
inactive: [1] 12.1% | [2] 13.8% | [3] 15.9% | [4] 52.2% | [5] 52% | [6] 14.8% | [7] 36.5% | [9] 30.2%

C#CCOc1ccc2ncnc(Nc3cccc(CNC(=O)C=C)c3)c2c1
inactive: [1] 103% [8.25 µM] | [2] 101% [8.25 µM] | [3] 95.8% [8.25 µM] | [4] 100% [8.25 µM] | [5] 92.5% [8.25 µM] | [6] 107% [8.25 µM] | [7] 88.8% [8.25 µM] | [8] 104% [8.25 µM] | [9] 91.9% [8.25 µM] | [10] 107% [8.25 µM]

CCN1CCN(c2nc(NCCCNc3ccnc4cc(Cl)ccc34)c3ccccc3n2)CC1
active: [1] -33.3% | [2] -10%
inactive: [3] 16.6% | [4] 55.1% | [5] 48% | [6] 60% | [7] 59.3% | [8] 54% | [9] 78.8% | [10] 92.6%

O=C1/C(=C(/c2ccccc2)N2CCOCC2)Cc2ccccc21
active: [8] -60.7% | [9] 5.18% | [10] -33.1%
inactive: [1] 26.6% | [2] 16.5% | [3] 20.4% | [4] 34.4% | [5] 31.7% | [6] 93.6% | [7] 14%
